In PubChem BioAssay (Tox21):
Results filed as inconclusive are left out. A number with no mark means an inactive call. Activity calls are given as the source filed them. Unless noted, the call rests on the fitted dose curve; in most records, active means well fitted curve in the direction sought with a large enough effect in the repeat runs; inconclusive means weak or mixed curves; inactive means no such curve, though single readings can be large; an effect the other way counts as inactive or inconclusive.

System: not listed separately
Test: qHTS assay to identify small molecule phospholipidosis (PLD) inducers (AID 1259344; active means well fitted curve in the direction sought with a large enough effect; an effect the other way counts as inactive or inconclusive)
Conditions: HepG2 phospholipidosis, LipidTOX Red imaging, 24 h; series mostly up to 38.3 µM; PLD induction: at the top concentration
Outline: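 Accumulated phospholipid, stained red by LipidTOX during 24 h compound treatment of HepG2 cells at 37 C, is quantified from images as pit number and intensity, normalised per cell using Hoechst-stained nuclei.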
On the % scale 0 is the no-effect control and ±100 the full control effect.

Compound | PLD induction
CC(NNC(=O)c1ccccc1)c1ccccc1 (stereo unspecified) | -0.201%
CC(=O)O[C@H]1C(=O)[C@@]2(C)[C@H]([C@H](OC(=O)c3ccccc3)[C@]3(O)C[C@H](OC(=O)[C@H](O)[C@@H](NC(=O)c4ccccc4)c4ccccc4)C(C)=C1C3(C)C)[C@]1(OC(C)=O)CO[C@@H]1C[C@@H]2O | 11.3%
CCC(=O)NS(=O)(=O)c1ccc(-c2c(-c3ccccc3)noc2C)cc1 | -3.65%
CN(C(=O)CO)c1c(I)c(C(=O)NCC(O)CO)c(I)c(C(=O)NCC(O)CO)c1I (stereo unspecified) | -1.7%
CC(C(=O)O)c1ccc(N2Cc3ccccc3C2=O)cc1 (stereo unspecified) | -0.474%

Target: Nuclear receptor subfamily 1 group I member 2 (Homo sapiens) (UniProt O75469)
Test: CYP3A4 induction through human pregnane X receptor (PXR) by small molecules, qHTS assay (AID 1346984); further: nearly all actives have a fitted effect of over 40% in size; further: potency means the concentration at half of the fitted maximal effect
Conditions: DPX-2 HepG2 PXR, CYP3A4-luciferin luminescence, 24 h; series mostly up to 46.1 µM; activation: at the top concentration
Outline: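 Induction measured in HepG2-based DPX-2 cells co-expressing human PXR and a CYP3A4 promoter-driven luciferase. After a 24-hour compound exposure, cells received CYP3A4 luciferin substrate at 3uM final for 3 hours, and light output was then recorded.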

Compound | activation | Potency
CNc1cc(OC)c(C(=O)N[C@H]2CCN(Cc3ccccc3)[C@H]2C)cc1Cl | 5.82% | –
C#CCOc1ccc2c(C)cc(=O)oc2c1 | -11.2% | –
CCCC(=O)Nc1c(I)cc(I)c(CC(CC)C(=O)O)c1I (stereo unspecified) | – | 22.4 µM (active)
CC1=C[C@H](O)CC(C)(C)[C@H]1/C=C/C(C)=C/C=C/C(C)=C/C=C/C=C(C)/C=C/C=C(C)/C=C/C1=C(C)C[C@@H](O)CC1(C)C | -8.83% | –
CC(=O)Nc1ccc(NC(=S)NC(=O)c2ccc(C(C)(C)C)cc2)cc1 | 23.1% | –
Cn1c(=O)c2c(ncn2CCOC(=O)C(C)(C)Oc2ccc(Cl)cc2)n(C)c1=O | 0.347% | –
CC1=C(/C=C/C(C)=C/C=C/C(C)=C/C=C/C=C(C)/C=C/C=C(C)/C=C/C2=C(C)C[C@@H](O)CC2(C)C)C(C)(C)C[C@H](O)C1 | 4.53% | –
CCN(CC)CCOc1ccc2nc(N(C)C)sc2c1 | 17.6% | –
Cc1cccc(C)c1Nc1ncccc1C(=O)O | -1.05% | –
CC1=C(/C=C/C(C)=C/C=C/C(C)=C/C=C/C=C(C)/C=C/C=C(C)/C=C/C2=C(C)C(=O)CCC2(C)C)C(C)(C)CCC1=O | 1.02% | –
CCC(=O)O[C@]1(C(=O)CCl)[C@@H](C)C[C@H]2[C@@H]3C[C@H](F)C4=CC(=O)C=C[C@]4(C)[C@@]3(F)[C@@H](O)C[C@@]21C | – | 1.58 µM (active)
O=C1C(=O)c2ncccc2-c2cccnc21 | -16.1% | –
CCCCCCCCCCCCCCCCCC(=O)OCC(C)O (stereo unspecified) | -5.97% | –
CC(NNC(=O)c1ccccc1)c1ccccc1 (stereo unspecified) | 15.2% | –
CC(=O)O[C@H]1C(=O)[C@@]2(C)[C@H]([C@H](OC(=O)c3ccccc3)[C@]3(O)C[C@H](OC(=O)[C@H](O)[C@@H](NC(=O)c4ccccc4)c4ccccc4)C(C)=C1C3(C)C)[C@]1(OC(C)=O)CO[C@@H]1C[C@@H]2O | – | 6.31 µM (active)
CC(C(=O)O)c1ccc(N2Cc3ccccc3C2=O)cc1 (stereo unspecified) | -17.4% | –
